From publication PMC11006913

Columns and labels:
Test in all cases: PBM; 200 nM protein, PBS
Conditions in all cases: dsDNA, one strand shown
HOXA4 [1] = target: HOXA4 (Homo sapiens, UniProt Q00056 201-287, W262R)
HOXA4 [2] = target: HOXA4 (Homo sapiens, UniProt Q00056 201-287, R217L)
ALX3 [3] = target: ALX3 (Homo sapiens, UniProt O95076 139-225, N203Q)
HOXA4 [4] = target: HOXA4 (Homo sapiens, UniProt Q00056 201-287)
ALX3 [5] = target: ALX3 (Homo sapiens, UniProt O95076 139-225)
ALX3 [6] = target: ALX3 (Homo sapiens, UniProt O95076 139-225, L168Q)
ALX3 [7] = target: ALX3 (Homo sapiens, UniProt O95076 139-225, L168V)
HOXA4 [8] = target: HOXA4 (Homo sapiens, UniProt Q00056 201-287, W262F)
ALX3 [9] = target: ALX3 (Homo sapiens, UniProt O95076 139-225, N203S)
HOXB6 [10] = target: HOXB6 (Homo sapiens, UniProt P17509 132-218, K202E)
HOXB6 [11] = target: HOXB6 (Homo sapiens, UniProt P17509 132-218)
PROP1 [12] = target: PROP1 (Homo sapiens, UniProt O75360 56-141)
PROP1 [13] = target: PROP1 (Homo sapiens, UniProt O75360 56-141, R99H)
PROP1 [14] = target: PROP1 (Homo sapiens, UniProt O75360 56-141, F88S)
PROP1 (Homo sapiens, UniProt O75360 56-141, F88S), sequence (O75360 56-141 F88S): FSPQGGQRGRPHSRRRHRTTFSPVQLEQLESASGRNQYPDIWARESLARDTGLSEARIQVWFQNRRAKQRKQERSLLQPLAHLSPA

HOXA4 (Homo sapiens, UniProt Q00056 201-287, W262F), sequence (Q00056 201-287 W262F): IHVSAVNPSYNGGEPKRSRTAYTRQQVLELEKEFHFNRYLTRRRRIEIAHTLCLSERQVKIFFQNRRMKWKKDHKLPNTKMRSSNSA
HOXA4 (Homo sapiens, UniProt Q00056 201-287), sequence (Q00056 201-287): as the sequence (Q00056 201-287 W262F) above, with F62W counted along it
ALX3 (Homo sapiens, UniProt O95076 139-225, N203S), sequence (O95076 139-225 N203S): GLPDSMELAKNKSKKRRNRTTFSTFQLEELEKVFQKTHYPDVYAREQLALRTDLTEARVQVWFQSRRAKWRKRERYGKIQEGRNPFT
ALX3 (Homo sapiens, UniProt O95076 139-225, L168V), sequence (O95076 139-225 L168V): as the sequence (O95076 139-225 N203S) above, with L30V, S65N counted along it
ALX3 (Homo sapiens, UniProt O95076 139-225, N203Q), sequence (O95076 139-225 N203Q): as the sequence (O95076 139-225 N203S) above, with S65Q counted along it
ALX3 (Homo sapiens, UniProt O95076 139-225), sequence (O95076 139-225): as the sequence (O95076 139-225 N203S) above, with S65N counted along it
HOXA4 (Homo sapiens, UniProt Q00056 201-287, R217L), sequence (Q00056 201-287 R217L): as the sequence (Q00056 201-287 W262F) above, with R17L, F62W counted along it
ALX3 (Homo sapiens, UniProt O95076 139-225, L168Q), sequence (O95076 139-225 L168Q): as the sequence (O95076 139-225 N203S) above, with L30Q, S65N counted along it
HOXA4 (Homo sapiens, UniProt Q00056 201-287, W262R), sequence (Q00056 201-287 W262R): as the sequence (Q00056 201-287 W262F) above, with F62R counted along it
HOXB6 (Homo sapiens, UniProt P17509 132-218), sequence (P17509 132-218): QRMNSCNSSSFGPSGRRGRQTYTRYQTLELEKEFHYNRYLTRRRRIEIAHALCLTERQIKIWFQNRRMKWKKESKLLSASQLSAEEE
HOXB6 (Homo sapiens, UniProt P17509 132-218, K202E), sequence (P17509 132-218 K202E): as the sequence (P17509 132-218) above, with K71E counted along it
PROP1 (Homo sapiens, UniProt O75360 56-141, R99H), sequence (O75360 56-141 R99H): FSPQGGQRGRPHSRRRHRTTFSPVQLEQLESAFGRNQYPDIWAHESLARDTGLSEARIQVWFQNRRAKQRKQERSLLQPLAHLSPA
PROP1 (Homo sapiens, UniProt O75360 56-141), sequence (O75360 56-141): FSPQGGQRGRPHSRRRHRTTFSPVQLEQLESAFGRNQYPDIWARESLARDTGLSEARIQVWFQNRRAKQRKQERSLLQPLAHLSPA

Sequence | binding signal (HOXA4 [1]) | binding signal (HOXA4 [2]) | binding signal (ALX3 [3]) | binding signal (HOXA4 [4]) | binding signal (ALX3 [5]) | binding signal (ALX3 [6]) | binding signal (ALX3 [7]) | binding signal (HOXA4 [8]) | binding signal (ALX3 [9]) | binding signal (HOXB6 [10]) | binding signal (HOXB6 [11]) | binding signal (PROP1 [12]) | binding signal (PROP1 [13]) | binding signal (PROP1 [14])
CCCCCGGC | 9.54 upbm affinity estimate (log intensity, higher = more binding, comparable within an allelic series) | 9.54 upbm affinity estimate (log intensity, higher = more binding, comparable within an allelic series) | 7.57 upbm affinity estimate (log intensity, higher = more binding, comparable within an allelic series) | 9.88 upbm affinity estimate (log intensity, higher = more binding, comparable within an allelic series) | 7.92 upbm affinity estimate (log intensity, higher = more binding, comparable within an allelic series) | 7.56 upbm affinity estimate (log intensity, higher = more binding, comparable within an allelic series) | 7.46 upbm affinity estimate (log intensity, higher = more binding, comparable within an allelic series) | 9.51 upbm affinity estimate (log intensity, higher = more binding, comparable within an allelic series) | 7.52 upbm affinity estimate (log intensity, higher = more binding, comparable within an allelic series) | – | – | – | – | –
CATTAACG | 10.6 upbm affinity estimate (log intensity, higher = more binding, comparable within an allelic series) | 11.8 upbm affinity estimate (log intensity, higher = more binding, comparable within an allelic series) | – | 13.6 upbm affinity estimate (log intensity, higher = more binding, comparable within an allelic series) | – | – | – | 11.4 upbm affinity estimate (log intensity, higher = more binding, comparable within an allelic series) | – | 9.9 upbm affinity estimate (log intensity, higher = more binding, comparable within an allelic series) | 11.6 upbm affinity estimate (log intensity, higher = more binding, comparable within an allelic series) | – | – | –
CGAGGGCG | 9.7 upbm affinity estimate (log intensity, higher = more binding, comparable within an allelic series) | 9.75 upbm affinity estimate (log intensity, higher = more binding, comparable within an allelic series) | 7.74 upbm affinity estimate (log intensity, higher = more binding, comparable within an allelic series) | 9.8 upbm affinity estimate (log intensity, higher = more binding, comparable within an allelic series) | 7.69 upbm affinity estimate (log intensity, higher = more binding, comparable within an allelic series) | 7.78 upbm affinity estimate (log intensity, higher = more binding, comparable within an allelic series) | 7.76 upbm affinity estimate (log intensity, higher = more binding, comparable within an allelic series) | 9.89 upbm affinity estimate (log intensity, higher = more binding, comparable within an allelic series) | 7.73 upbm affinity estimate (log intensity, higher = more binding, comparable within an allelic series) | – | – | – | – | –
CTCCCACC | 9.83 upbm affinity estimate (log intensity, higher = more binding, comparable within an allelic series) | 9.72 upbm affinity estimate (log intensity, higher = more binding, comparable within an allelic series) | – | 9.74 upbm affinity estimate (log intensity, higher = more binding, comparable within an allelic series) | – | – | – | 9.88 upbm affinity estimate (log intensity, higher = more binding, comparable within an allelic series) | – | – | – | – | – | –
CCCAGACC | 9.9 upbm affinity estimate (log intensity, higher = more binding, comparable within an allelic series) | 9.76 upbm affinity estimate (log intensity, higher = more binding, comparable within an allelic series) | 7.81 upbm affinity estimate (log intensity, higher = more binding, comparable within an allelic series) | 9.51 upbm affinity estimate (log intensity, higher = more binding, comparable within an allelic series) | 7.71 upbm affinity estimate (log intensity, higher = more binding, comparable within an allelic series) | 7.78 upbm affinity estimate (log intensity, higher = more binding, comparable within an allelic series) | 7.7 upbm affinity estimate (log intensity, higher = more binding, comparable within an allelic series) | 9.84 upbm affinity estimate (log intensity, higher = more binding, comparable within an allelic series) | 7.84 upbm affinity estimate (log intensity, higher = more binding, comparable within an allelic series) | – | – | 6.45 upbm affinity estimate (log intensity, higher = more binding, comparable within an allelic series) | 6.71 upbm affinity estimate (log intensity, higher = more binding, comparable within an allelic series) | 6.48 upbm affinity estimate (log intensity, higher = more binding, comparable within an allelic series)
AACATTAG | 10.2 upbm affinity estimate (log intensity, higher = more binding, comparable within an allelic series) | 10.8 upbm affinity estimate (log intensity, higher = more binding, comparable within an allelic series) | – | 12.4 upbm affinity estimate (log intensity, higher = more binding, comparable within an allelic series) | – | – | – | 10.7 upbm affinity estimate (log intensity, higher = more binding, comparable within an allelic series) | – | – | – | – | – | –
